Test results taken from the supplement of paper PMC10037445.
± gives the standard deviation of the averaged measurements. Whole data set: some 2,900 compounds, median “NF-kB SEAP reporter activity, fold change vs agonist alone” near 0.99, cut for the highest 2% near 2.6. The list comes from a sample in which the highest values are over-represented; it also holds similar structures and randomly drawn compounds.

Assays:
[1] = system: RAW-Dual; assay: NF-kB SEAP reporter activity, fold change vs agonist alone; cytotoxicity flag (confluency mask): not cytotoxic; higher = enhanced NF-kB activity
In short: (§1)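 Library stock was pin-tooled at 50 nL into 384-well plates of RAW-Dual macrophages (50,000 cells/well, DMEM), followed 1 h later by a PRR agonist, and the cells were kept at 37 °C, 5% CO2. Supernatant collected after 20 hours was read for IRF by QuantiLuc luminescence and for NF-κB by QuantiBlue absorbance at 620 nm. Reporter activity is fold change over agonist-alone wells, and a well counted as cytotoxic when its IncuCyte confluency was below 70% of agonist controls in both mask sets.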

[2] = system: RAW-Dual; assay: NF-kB SEAP reporter activity, fold change vs agonist alone; higher = enhanced NF-kB activity
In short: as §1

[3] = system: RAW-Dual; assay: NF-kB SEAP reporter activity, fold change vs agonist alone; cytotoxicity flag (confluency mask): cytotoxic (confluency <70% of control); higher = enhanced NF-kB activity
In short: as §1

[4] = agonist: ODN 1826 (TLR9) 0.5 ug/mL
[5] = agonist: Pam2CSK4 (TLR2/6) 0.1 ug/mL
[6] = agonist: Pam3CSK4 (TLR2/1) 0.1 ug/mL
[7] = library stock concentration (final ~1000-fold dilution): 10 mM, cytotoxicity flag (confluency mask): not cytotoxic, agonist: Imiquimod (TLR7) […]
[8] = library stock concentration (final ~1000-fold dilution): 10 mM, cytotoxicity flag (confluency mask): not cytotoxic, agonist: MPLA (TLR4) […]
[9] = library stock concentration (final ~1000-fold dilution): 10 mM, cytotoxicity flag (confluency mask): cytotoxic (confluency <70% of control), agonist: Imiquimod (TLR7) […]
[10] = library stock concentration (final ~1000-fold dilution): 10 mM, cytotoxicity flag (confluency mask): cytotoxic (confluency <70% of control), agonist: MPLA (TLR4) […]

CCOC(=O)C(CCc1ccccc1)NC(C)C(=O)N1CCCC1C(=O)O.O=C(O)/C=C\C(=O)O (configuration not stated) (library stock concentration (final ~1000-fold dilution): 10 mM)
NF-kB SEAP reporter activity ([1]; agonist: LPS (TLR4) 0.1 ug/mL): 1.08
NF-kB SEAP reporter activity [1, 4]: 1.04
NF-kB SEAP reporter activity [1, 5]: 1.03
NF-kB SEAP reporter activity [1, 6]: 1.02

CCOC(=O)C(CCc1ccccc1)NC(C)C(=O)N1CCCC1C(=O)O.O=C(O)/C=C\C(=O)O (configuration not stated)
NF-kB SEAP reporter activity [2, 7]: 0.942
NF-kB SEAP reporter activity [2, 8]: 1.06

CC12CCC(O)CC1=CCC1C2CCC2(C)C(C(O)CC(O)(C(F)(F)F)C(F)(F)F)CCC12 (configuration not stated)
NF-kB SEAP reporter activity [2, 7]: 0.815
NF-kB SEAP reporter activity [2, 8]: 0.786

CC12CCC(O)CC1=CCC1C2CCC2(C)C(C(O)CC(O)(C(F)(F)F)C(F)(F)F)CCC12 (configuration not stated) (library stock concentration (final ~1000-fold dilution): 10 mM)
NF-kB SEAP reporter activity ([1]; agonist: LPS (TLR4) 0.1 ug/mL): 0.54
NF-kB SEAP reporter activity [1, 4]: 0.663
NF-kB SEAP reporter activity [1, 5]: 0.739
NF-kB SEAP reporter activity [1, 6]: 0.489

O=C(Nc1ccc2[nH]nc(-c3ccc4[nH]ccc4c3)c2c1)c1c(Cl)cccc1Cl
NF-kB SEAP reporter activity [2, 9]: 0.55
NF-kB SEAP reporter activity [2, 10]: 0.704

O=C(Nc1ccc2[nH]nc(-c3ccc4[nH]ccc4c3)c2c1)c1c(Cl)cccc1Cl (library stock concentration (final ~1000-fold dilution): 10 mM)
NF-kB SEAP reporter activity ([3]; agonist: LPS (TLR4) 0.1 ug/mL): 0.946
NF-kB SEAP reporter activity [3, 4]: 0.844
NF-kB SEAP reporter activity [3, 5]: 0.0858
NF-kB SEAP reporter activity [3, 6]: 0.202

C=CC(=O)N1CCC(Oc2nc(Nc3ccc(N4CCC(N5CCN(C)CC5)CC4)cc3)c(C(N)=O)nc2CC)C1 (configuration not stated) (library stock concentration (final ~1000-fold dilution): 10 mM)
NF-kB SEAP reporter activity ([3]; agonist: LPS (TLR4) 0.1 ug/mL): 1.06
NF-kB SEAP reporter activity [3, 4]: 0.194
NF-kB SEAP reporter activity [3, 5]: 0.507
NF-kB SEAP reporter activity [3, 6]: 0.542

C=CC(=O)N1CCC(Oc2nc(Nc3ccc(N4CCC(N5CCN(C)CC5)CC4)cc3)c(C(N)=O)nc2CC)C1 (configuration not stated)
NF-kB SEAP reporter activity [2, 9]: 0.967
NF-kB SEAP reporter activity [2, 10]: 1.62

CC1OC(OC2C(=O)c3c(O)cc(O)cc3OC2c2ccc(O)cc2)C(O)C(O)C1O (configuration not stated) (library stock concentration (final ~1000-fold dilution): 10 mM)
NF-kB SEAP reporter activity ([1]; agonist: LPS (TLR4) 0.1 ug/mL): 1.09 ± 0.015
NF-kB SEAP reporter activity [1, 4]: 0.9919 ± 0.0043
NF-kB SEAP reporter activity [1, 5]: 1.06 ± 0.064
NF-kB SEAP reporter activity [1, 6]: 1.39 ± 0.41

CC1OC(OC2C(=O)c3c(O)cc(O)cc3OC2c2ccc(O)cc2)C(O)C(O)C1O (configuration not stated)
NF-kB SEAP reporter activity [2, 7]: 1.03 ± 0.025
NF-kB SEAP reporter activity [2, 8]: 1.04 ± 0.041

O=C1NC(=O)C(c2cnc3ccccn23)=C1c1cn2c3c(cc(F)cc13)CN(C(=O)N1CCCCC1)CC2
NF-kB SEAP reporter activity [2, 7]: 2.62
NF-kB SEAP reporter activity [2, 8]: 2.43

O=C1NC(=O)C(c2cnc3ccccn23)=C1c1cn2c3c(cc(F)cc13)CN(C(=O)N1CCCCC1)CC2 (library stock concentration (final ~1000-fold dilution): 10 mM)
NF-kB SEAP reporter activity ([1]; agonist: LPS (TLR4) 0.1 ug/mL): 3.19
NF-kB SEAP reporter activity [1, 4]: 2.72
NF-kB SEAP reporter activity [1, 5]: 1.42
NF-kB SEAP reporter activity [1, 6]: 1.84

CC(C(=O)Nc1ccc(Cl)cc1)C1CCC(c2ccnc3ccc(F)cc23)CC1 (configuration not stated) (library stock concentration (final ~1000-fold dilution): 10 mM)
NF-kB SEAP reporter activity ([1]; agonist: LPS (TLR4) 0.1 ug/mL): 0.974
NF-kB SEAP reporter activity [1, 4]: 1.05
NF-kB SEAP reporter activity [1, 5]: 0.52
NF-kB SEAP reporter activity [1, 6]: 0.738

CC(C(=O)Nc1ccc(Cl)cc1)C1CCC(c2ccnc3ccc(F)cc23)CC1 (configuration not stated)
NF-kB SEAP reporter activity [2, 7]: 1.51
NF-kB SEAP reporter activity [2, 8]: 1.55

COc1ccc(CNCc2cccc3ccccc23)cc1.Cl (library stock concentration (final ~1000-fold dilution): 10 mM)
NF-kB SEAP reporter activity ([1]; agonist: LPS (TLR4) 0.1 ug/mL): 1.45
NF-kB SEAP reporter activity [1, 4]: 0.82
NF-kB SEAP reporter activity [1, 5]: 1.04
NF-kB SEAP reporter activity [1, 6]: 1.06

COc1ccc(CNCc2cccc3ccccc23)cc1.Cl
NF-kB SEAP reporter activity [2, 7]: 1.34
NF-kB SEAP reporter activity [2, 8]: 1.44

COC1CC2CCC(C)C(O)(O2)C(=O)C(=O)N2CCCCC2C(=O)OC(C(C)CC2CCC(OCCO)C(OC)C2)CC(=O)C(C)C=C(C)C(O)C(OC)C(=O)C(C)CC(C)C=CC=CC=C1C (configuration not stated) (library stock concentration (final ~1000-fold dilution): 10 mM)
NF-kB SEAP reporter activity ([1]; agonist: LPS (TLR4) 0.1 ug/mL): 1.83
NF-kB SEAP reporter activity [1, 4]: 1.7
NF-kB SEAP reporter activity [1, 5]: 0.629
NF-kB SEAP reporter activity [1, 6]: 0.915

COC1CC2CCC(C)C(O)(O2)C(=O)C(=O)N2CCCCC2C(=O)OC(C(C)CC2CCC(OC(=O)C(C)(CO)CO)C(OC)C2)CC(=O)C(C)C=C(C)C(O)C(OC)C(=O)C(C)CC(C)C=CC=CC=C1C (configuration not stated)
NF-kB SEAP reporter activity [2, 7]: 2.36
NF-kB SEAP reporter activity [2, 8]: 2.41

COC1CC2CCC(C)C(O)(O2)C(=O)C(=O)N2CCCCC2C(=O)OC(C(C)CC2CCC(O)C(OC)C2)CC(=O)C(C)C=C(C)C(O)C(OC)C(=O)C(C)CC(C)C=CC=CC=C1C (configuration not stated) (library stock concentration (final ~1000-fold dilution): 10 mM)
NF-kB SEAP reporter activity ([1]; agonist: LPS (TLR4) 0.1 ug/mL): 1.57
NF-kB SEAP reporter activity [1, 4]: 1.11
NF-kB SEAP reporter activity [1, 5]: 0.536
NF-kB SEAP reporter activity [1, 6]: 0.77

COC1CC2CCC(C)C(O)(O2)C(=O)C(=O)N2CCCCC2C(=O)OC(C(C)CC2CCC(O)C(OC)C2)CC(=O)C(C)C=C(C)C(O)C(OC)C(=O)C(C)CC(C)C=CC=CC=C1C (configuration not stated)
NF-kB SEAP reporter activity [2, 7]: 1.44
NF-kB SEAP reporter activity [2, 8]: 1.5
NF-kB SEAP reporter activity ([2]; library stock concentration (final ~1000-fold dilution): .1 mM, cytotoxicity flag (confluency mask): not cytotoxic, agonist: Imiquimod (TLR7) […]): 1.35
NF-kB SEAP reporter activity ([2]; library stock concentration (final ~1000-fold dilution): .1 mM, cytotoxicity flag (confluency mask): not cytotoxic, agonist: MPLA (TLR4) […]): 1.19

COC1CC2CCC(C)C(O)(O2)C(=O)C(=O)N2CCCCC2C(=O)OC(C(C)CC2CCC(OCCO)C(OC)C2)CC(=O)C(C)C=C(C)C(O)C(OC)C(=O)C(C)CC(C)C=CC=CC=C1C (configuration not stated)
NF-kB SEAP reporter activity [2, 7]: 1.77
NF-kB SEAP reporter activity [2, 8]: 1.92

COC1CC2CCC(C)C(O)(O2)C(=O)C(=O)N2CCCCC2C(=O)OC(C(C)CC2CCC(OC(=O)C(C)(CO)CO)C(OC)C2)CC(=O)C(C)C=C(C)C(O)C(OC)C(=O)C(C)CC(C)C=CC=CC=C1C (configuration not stated) (library stock concentration (final ~1000-fold dilution): 10 mM)
NF-kB SEAP reporter activity ([1]; agonist: LPS (TLR4) 0.1 ug/mL): 3.85
NF-kB SEAP reporter activity [1, 4]: 3.11
NF-kB SEAP reporter activity [1, 5]: 1.33
NF-kB SEAP reporter activity [1, 6]: 2.09

COC1CC2CCC(C)C(O)(O2)C(=O)C(=O)N2CCCCC2C(=O)OC(C(C)CC2CCC(O)C(OC)C2)CC(=O)C(C)C=C(C)C(O)C(OC)C(=O)C(C)CC(C)C=CC=CC=C1C (configuration not stated) (library stock concentration (final ~1000-fold dilution): .1 mM)
NF-kB SEAP reporter activity ([1]; agonist: LPS (TLR4) 0.1 ug/mL): 1.2
NF-kB SEAP reporter activity [1, 4]: 1.31
NF-kB SEAP reporter activity [1, 5]: 1.53
NF-kB SEAP reporter activity [1, 6]: 1.44
